MBNL1-CUG inh – blocks human MBNL1 binding to CUG repeat RNA; TR-FRET MBNL1-His/biotin-(CUG)12 binding, 665/545 ratio; Potency, µM (top dose mostly 57.5 µM), for the others: at the highest dose activity change, negative = inhibition, hits mostly inhibitors; 0.036% of 280,000 active; AID 2675; active = well fitted inhibition curve with a large enough effect in the signal ratio, with a control signal flat, not every such curve was filed as active; inconclusive = small, poorly fitted or top-dose-only effect, or effect the other way, or a change in a side signal; inactive = no such curve, though single readings can be large or run the other way; the % refers to the signal ratio; also: potency is read from the fitted curve at half-maximal effect; % is scaled to controls: 0 for no effect and ±100 for the full control effect
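MBNL1-His + Biotin-(CUG)12, cpd titration 92 nM–58 uM; Tb anti-His Ab 0.055 ng/ul, SA-XL665 5 nM (final); 60 min RT; ratiometric 665/545 nm, Ex 340 nm; normalized to buffer and full-complex controls.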
TRHR agonist – agonists of human TRH receptor; P34981; 0.18% of 360,000 active; activation, % at 2 µM; TRHR cells, calcium flux fluo-8, FDSS agonist mode; in the data active = activation above about 30%; also: 0% is about no effect
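TRHR-expressing cells, plated overnight in medium with 10% serum, were loaded with fluo-8 calcium dye at room temperature. After a 10 s baseline, library compound was pin-added and calcium release was recorded kinetically (ex 480/em 530) as agonist response.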
CBFb-RUNX1 inh – blocks binding between human CBF-beta and RUNX1; Q01196+Q13951; AlphaScreen CBFb-His/RUNX1-biotin binding, biochemical; Potency, µM (highest dose often 59.8 µM), for inactives: top-dose activity, negative = inhibition, most hits filed as inhibitors; 230,000 tested, under 10 active; AID 1477; also: % of control where 0% means no effect
Target sequence (Q01196 whole entry, looked up): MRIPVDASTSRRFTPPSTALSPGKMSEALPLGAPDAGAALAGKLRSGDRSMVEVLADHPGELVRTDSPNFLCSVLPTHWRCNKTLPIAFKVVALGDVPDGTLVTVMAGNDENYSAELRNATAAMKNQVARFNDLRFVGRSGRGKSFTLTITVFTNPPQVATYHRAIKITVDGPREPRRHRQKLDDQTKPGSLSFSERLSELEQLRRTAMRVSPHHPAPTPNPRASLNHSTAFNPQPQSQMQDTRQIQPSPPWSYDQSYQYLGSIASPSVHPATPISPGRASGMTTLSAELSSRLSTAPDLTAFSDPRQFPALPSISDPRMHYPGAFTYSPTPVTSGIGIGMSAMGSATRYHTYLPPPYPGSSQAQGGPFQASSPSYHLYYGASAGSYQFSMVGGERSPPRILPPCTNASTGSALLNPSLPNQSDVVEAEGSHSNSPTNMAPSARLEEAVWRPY
Target sequence (Q13951 whole entry, looked up): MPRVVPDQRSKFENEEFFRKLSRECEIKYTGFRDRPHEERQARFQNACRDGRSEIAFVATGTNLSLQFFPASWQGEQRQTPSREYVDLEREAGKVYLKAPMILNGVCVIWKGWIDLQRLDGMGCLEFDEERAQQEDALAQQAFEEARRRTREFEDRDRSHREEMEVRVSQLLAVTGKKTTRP
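Inhibition was taken as any reduction in AlphaScreen signal from the CBF-beta–RUNX1 pair (His and biotin tags, 30 nM each), measured after compound (15 min) and bead (90 min) incubations at room temperature.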
IL2 activator – IL-2 activation; activation, % (series mostly up to about 46 µM); 0.065% of 360,000 active; IL-2 activation reporter assay, cell-based qHTS; stimulated with anti-CD3/CD4/CD28 beads; in transgenic mouse T cells; in the data active = activation above about 50%; inconclusive = mostly about 30% to 49%; also: 0% is about no effect
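Quantitative HTS in unstimulated transgenic mouse T cells, with memory T cells as non-tolerant control and PMA/ionomycin as tolerance-bypass control. Compound pretreatment lasted 60 minutes before 18 h bead stimulation; EGFP/DsRed fluorescence read.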
TRHR PAM – allosteric enhancers of human TRH receptor | 0.66% of 360,000 active | enhancement, % at 2 µM | P34981 | TRHR cells, fluo-8 calcium fluorescence, EC20 TRH enhancement; in the data active = enhancement above about 30%; also: 0% is about no effect
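Enhancer read-out: after compound pinning and an initial kinetic agonist-mode read, an EC20 of TRH (10 nM final) was injected and fluo-8 calcium signal (Ex 480/Em 530) followed at 1 s/cycle for 100 cycles in TRHR-expressing cells.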
Epigenetic derep – derepresses silenced GFP reporter in murine cells; murine LDR cells, GFP reporter derepression, 30 h; AID 1865; Potency, µM (titrated, usually from 53.9 µM), for the others: at the highest dose GFP activation, hits mostly activators; 0.2% of 280,000 active; also: potency is read from the fitted curve at half-maximal effect; % of control where 0% means no effect; nearly all actives have a fitted effect of over 60% in size
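Murine LDR cells carrying a silenced, genomically integrated CMV-driven GFP reporter were exposed to compound for 30 hours at 37 C. After PBS washes, GFP-positive cells (20–120 um objects) were counted by laser-scanning microplate cytometry.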
* hit, by the source's call; u = inconclusive; x = not tested or not shown; ! = not active in a repeat. A selection: hits, their analogues and other compounds. The true share with any hit is near 0.88%. Unless noted, calls follow the shape of the dose curve; as a rule, active = well fitted curve in the direction sought with a large enough effect; inconclusive = small, poorly fitted or top-dose-only effect, or another doubt; inactive = no such curve, though single readings can be large; an effect the other way counts as inactive or inconclusive.

SMILES | MBNL1-CUG inh | TRHR agonist | CBFb-RUNX1 inh | IL2 activator | TRHR PAM | Epigenetic derep
O=S(=O)(c1c(F)cccc1F)N1CCN(S(=O)(=O)c2c(F)cccc2F)CC1 | x | 0 | x | x | 3 | x
COc1ccccc1CNC(=O)CN1C(=O)CSc2ccc(S(=O)(=O)N3CCCCC3)cc21 | x | -1 | x | x | 6 | -2%
CN1C(=O)CC(c2ccco2)Sc2ccccc21 (stereo unspecified) | 10% | 0 | -6% | 0 | 35* | -2%
Cc1ccc(NC(=O)Cc2coc3ccc(C(C)C)cc23)cc1Cl | x | -1 | x | x | 3 | 0%
CC(Sc1nc2ccccc2[nH]1)C(=O)O (stereo unspecified) | -4% | -2 | 4% | 0 | 5 | 2%
Cc1cc2c(s1)c1cnn(Cc3ccc(C)c(F)c3F)c(=O)c1n2C | x | 0 | x | x | 3 | x
Cc1ccc(NC2=C(Cl)C(=O)OC2OC(=O)c2ccccc2)c(C)c1 (stereo unspecified) | -13% | 0 | 5% | -1 | -2 | 16µM*
COc1ccc(OC)c(CNC(=O)NCc2noc3ccc(C)cc23)c1 | x | 0 | x | x | 4 | 5%
O=C(NCCN1CCCCC1)Nc1ccc(F)cc1F | -6% | 0 | x | -2 | 37* | x
Cc1cc(C)nc(N2CCCC(C(=O)NCc3cccs3)C2)n1 (stereo unspecified) | 7% | -1 | 0% | 0 | 30* | -6%
COc1ccc(C2CC(c3cccs3)=NN2c2ccc(C=O)cc2)cc1 (stereo unspecified) | 32% | 40* | -1% | 4 | 5 | u
Nc1cccc2c1C(=O)N(C(=O)/C=C/c1cccc(F)c1)C2=O | u | 0 | 5% | -3 | 31* | 16%
CCC(Oc1ccccc1)C(=O)Nc1nnc(S(=O)(=O)N(CC)CC)s1 (stereo unspecified) | x | 0 | x | x | -10 | 9%
O=C(O)COc1ccccc1/C=N/NC(=O)Cc1ccccc1 | -3% | 1 | x | 0 | 3 | x
COc1cc(/C=C(\C#N)c2ccccn2)ccc1OCc1ccccc1Cl | -5% | 2 | 3% | -3 | 2 | -1%
CC1(C)Cc2c(cnn2-c2cccc(F)c2)C(NC(=O)c2ccc[n+]([O-])c2)C1 (stereo unspecified) | -6% | 0 | x | 3 | 31* | x
CC(=O)Nc1ccc(N(C(=O)c2ccco2)C(C(=O)NC2CCCC2)c2ccc(N3CCOCC3)cc2)cc1 (stereo unspecified) | -21% | 0 | 4% | -1 | 35* | 3%
COC(=O)/C=C(\C)NC(=O)c1ccc(F)cc1 | -4% | 0 | -7% | 0 | 34* | -7%
COc1ccc(Cl)cc1NC(=S)N1CC(C)OC(C)C1 (stereo unspecified) | 0% | 0 | x | 1 | 33* | x
CSc1nnc(N2C(=O)C(O)=C(C(=O)c3ccco3)C2c2ccc(F)cc2)s1 (stereo unspecified) | u | 36* | x | 1 | 3 | x
CCOc1ccccc1C(=O)NCC(=O)N1CCN(Cc2ccc3c(c2)OCO3)CC1 | x | 0 | x | -1 | 33* | x
Cc1ccc(-c2nc3scc(CCNS(=O)(=O)c4c(C)noc4C)n3n2)cc1 | x | -1 | x | x | 9 | 2%
CC(C)c1nc(N2CCN(C(=O)c3ccccc3)CC2)c(C#N)c2c1COC(C)(C)C2 | 0% | -1 | 4% | 0 | -7 | -2%
Brc1ccccc1C1CC(c2ccccc2)=Nc2ccccc2N1 (stereo unspecified) | 7% | 5 | -5% | -4 | 16 | -2%
CSCCC(NS(=O)(=O)c1ccc2c(c1)oc(=O)n2C)C(=O)N1CCN(c2cccc(Cl)c2)CC1 (stereo unspecified) | x | 0 | x | x | 38* | -1%
SMILES | MBNL1-CUG inh | TRHR agonist | CBFb-RUNX1 inh | IL2 activator | TRHR PAM | Epigenetic derep
CC(C)c1ccc(N(CC(=O)NCc2ccco2)C(=O)CCC(=O)Nc2ccccn2)cc1 | 3% | 0 | x | 0 | 39* | x
Cc1cccc(NC(=O)CSc2nc(-c3cccs3)cc(C(F)(F)F)c2C#N)c1 | x | 4 | x | x | -12 | 14µM*
COC(=O)C(CC(C)C)Oc1ccc2c(C)cc(=O)oc2c1 (stereo unspecified) | 3% | -1 | 3% | -2 | 36* | 0%
CCCN(C(=O)c1coc(=O)c2ccccc12)c1ccccc1C | x | -1 | x | x | 1 | 8%
c1ccc(-c2n[nH]c(-c3ccccn3)n2)cc1 | 0% | 0 | -18% | -2 | 2 | 22µM*
O=C1c2ccccc2C(=O)N1CCSC(=S)N1CCOCC1 | -4% | 0 | -1% | 1 | 41* | 0%
COc1cccc(OCc2cc(=O)n3c(-c4ccccc4)csc3n2)c1 | x | -2 | x | x | -13 | 2%
Cc1ccc(C)c(N2CCN(S(=O)(=O)c3csc(C(N)=O)c3)CC2)c1 | -11% | -3 | x | -3 | 32*! | 0%
Fc1ccc(-c2nc(Nc3ccc(F)c(Cl)c3)nc3c2COc2ccccc2-3)cc1 | x | 4 | x | x | -4 | -1%
O=C(N/N=C/c1cccnc1)c1ccc(NC(=O)c2ccccc2Cl)cc1 | u | 1 | x | -1 | 31* | x
CC(NC(=O)CSc1n[nH]c(-c2ccccc2Cl)n1)c1nc2ccccc2[nH]1 (stereo unspecified) | x | 0 | x | x | 1 | -2%
Cc1cccc2c(N=Nc3ccccc3)c(O)[nH]c12 | -3% | 1 | x | 257* | -1 | x
CCOC(=O)Cn1c2ccc(OC)cc2c2nc3ccccc3nc21 | 10% | 1 | 15% | 51* | 13 | u
Cc1cccn2c(=O)c3cc(S(=O)(=O)c4ccc(F)cc4)c(=N)n(Cc4ccco4)c3nc12 | 1% | 0 | 6% | 56* | -12 | 2%
CC(C(=O)Nc1cccc([N+](=O)[O-])c1)[n+]1ccccc1 (stereo unspecified) | -9% | 1 | -2% | 0 | 31* | u
Cc1ccc(C(=O)NNC(=O)c2ccc(NS(=O)(=O)c3cccs3)cc2)o1 | x | 0 | x | 0 | 32* | x
Cc1ccccc1Nc1nc(C#N)nc(NC2CCCC2)n1 | x | -1 | x | x | -4 | x
Cn1c(-c2ccc(=O)[nH]c2)nc2ccccc21 | 5% | 0 | 2% | 2 | 3 | -6%
CC1(C)OC(=O)C(=CNc2ncccn2)C(=O)O1 | -4% | 1 | 4% | 2 | 5 | -1%
Cc1nc(-c2cccc(F)c2)sc1CCNC(=O)c1ccc(F)c(F)c1 | x | -1 | x | x | 30* | -2%
Cc1ccc(S(=O)(=O)Nc2ncnc3ccccc23)cc1 | 2% | 1 | x | -4 | 31* | x

From PubChem
